Data on twelve molecules can be found in publication PMC11062922 (Nature Chemical Biology, 2023).

What all share (set-up): species or system human, MV4-11 + K-562 + COLO205 + SK-N-BE2 + OVCAR-8
Assay [1] concerns T1, DJA1.
T1 construct: gene DNAJA1
As to conditions: read-out: apparent Kd, compound concentrations: 100 nM and 1000 nM (sheet 'Samples'), n = 1.

Assay [2] deals with DDR1. As to conditions: read-out: apparent Kd, n = 1.
Assay [3] relates to MAPK14. As to conditions: read-out: apparent Kd, n = 1.
Assay [4] has as its system MAPKAPK2. As to conditions: read-out: apparent Kd, n = 1.
Assay [5] deals with NNT. As to conditions: read-out: apparent Kd; compound concentrations: 100 nM and 1000 nM (sheet 'Samples'), CATDS: 0.29413941723105502; n = 1.
The subject of assay [6] is PDXK. As to conditions: read-out: apparent Kd, compound concentrations: 100 nM and 1000 nM (sheet 'Samples'), n = 1.
Assay [7] relates to DHCR24. As to conditions: read-out: apparent Kd; compound concentrations:100 nM and 1000 nM (sheet 'Samples'); n = 1.
The test system of assay [8] is MCM5. As to conditions: read-out: apparent Kd; compound concentrations:100 nM and 1000 nM (sheet 'Samples'); n = 1.
The test system of assay [9] is MAPK10. As to conditions: read-out: apparent Kd, n = 1.
For assay [10], the system named is MAPK11. As to conditions: read-out: apparent Kd, n = 1.
The test system of assay [11] is MAPK8. As to conditions: read-out: apparent Kd, n = 1.
Assay [12] relates to MAPK9. As to conditions: read-out: apparent Kd, n = 1.
In assay [13] the test system is PIP4K2C. Particulars: read-out: apparent Kd, n = 1.
In assay [14] the test system is EGFR. Particulars: read-out: apparent Kd; compound concentrations: 100 nM and 1000 nM (sheet 'Samples'), CATDS: 1; n = 1.
Assay [15] has as its system GSK3A. As to conditions: read-out: apparent Kd; compound concentrations: 100 nM and 1000 nM (sheet 'Samples'), CATDS: 0.18190367371529301; n = 1.
Assay [16] has as its system GSK3B. Particulars: read-out: apparent Kd; compound concentrations: 100 nM and 1000 nM (sheet 'Samples'), CATDS: 0.17248189014097001; n = 1.
Assay [17] has as its system ILK. As to conditions: read-out: apparent Kd; compound concentrations: 100 nM and 1000 nM (sheet 'Samples'), CATDS: 0.13612875725697299; n = 1.
Assay [18] concerns NQO2. As to conditions: read-out: apparent Kd; compound concentrations: 100 nM and 1000 nM (sheet 'Samples'), CATDS: 0.173411525016403; n = 1.
Assay [19] concerns DDR2. As to conditions: read-out: apparent Kd; compound concentrations:100 nM and 1000 nM (sheet 'Samples'); n = 1.
The test system of assay [20] is PDGFRB. Particulars: read-out: apparent Kd; compound concentrations:100 nM and 1000 nM (sheet 'Samples'); n = 1.
Assay [21] relates to NLK. Particulars: read-out: apparent Kd; compound concentrations: 100 nM and 1000 nM (sheet 'Samples'), CATDS: 7.8409581021953403E-2; n = 1.
Assay [22] concerns RET. As to conditions: read-out: apparent Kd; compound concentrations:100 nM and 1000 nM (sheet 'Samples'); n = 1.
Assay [23] deals with EPHA1. As to conditions: read-out: apparent Kd; compound concentrations: 100 nM and 1000 nM (sheet 'Samples'), CATDS: 0.132169396234084; n = 1.
Assay [24] deals with EPHA2. As to conditions: read-out: apparent Kd; compound concentrations: 100 nM and 1000 nM (sheet 'Samples'), CATDS: 7.9638266315165504E-2; n = 1.
Assay [25] has as its system EPHA4. Particulars: read-out: apparent Kd; compound concentrations: 100 nM and 1000 nM (sheet 'Samples'), CATDS: 5.73813509995778E-2; n = 1.
The subject of assay [26] is EPHA5. As to conditions: read-out: apparent Kd; compound concentrations: 100 nM and 1000 nM (sheet 'Samples'), CATDS: 6.5260226509332095E-2; n = 1.
In assay [27] the test system is EPHB2. Particulars: read-out: apparent Kd; compound concentrations: 100 nM and 1000 nM (sheet 'Samples'), CATDS: 6.01599429552135E-2; n = 1.
Assay [28] concerns EPHB4. Particulars: read-out: apparent Kd; compound concentrations: 100 nM and 1000 nM (sheet 'Samples'), CATDS: 8.2169743824678607E-2; n = 1.
The test system of assay [29] is GAK. As to conditions: read-out: apparent Kd; compound concentrations: 100 nM and 1000 nM (sheet 'Samples'), CATDS: 7.0423696237644606E-2; n = 1.
In assay [30] the test system is HSP90B1. As to conditions: read-out: apparent Kd; compound concentrations: 100 nM and 1000 nM (sheet 'Samples'), CATDS: 5.9403199864953501E-2; n = 1.
Assay [31] relates to MAP4K4. Particulars: read-out: apparent Kd; compound concentrations: 100 nM and 1000 nM (sheet 'Samples'), CATDS: 6.0397447549850998E-2; n = 1.
Assay [32] relates to RIPK2. Particulars: read-out: apparent Kd; compound concentrations: 100 nM and 1000 nM (sheet 'Samples'), CATDS: 0.101348300005731; n = 1.
In assay [33] the test system is RIPK3. As to conditions: read-out: apparent Kd; compound concentrations: 100 nM and 1000 nM (sheet 'Samples'), CATDS: 0.17935532425018; n = 1.
The test system of assay [34] is TGFBR2. As to conditions: read-out: apparent Kd; compound concentrations: 100 nM and 1000 nM (sheet 'Samples'), CATDS: 9.6643303505933295E-2; n = 1.
Assay [35] deals with TNIK. As to conditions: read-out: apparent Kd; compound concentrations: 100 nM and 1000 nM (sheet 'Samples'), CATDS: 7.16657274929937E-2; n = 1.
The mark [36] stands for this setting: compound concentrations:100 nM and 1000 nM (sheet 'Samples').

Where two headings read alike, the source gives them in different places.

Consider `COc1cccc(NC(=O)NC2CCN(c3ccnc(Nc4ccc(F)cc4)n3)C2)c1` (centres unmarked) [GSK1379721A], for which, in assay [1] (CATDS: 1), the potency estimated from few doses is 1340 nM.
As to `CCN1CCN(Cc2ccc(C(=O)Nc3ccc(C)c(Oc4ccc5c(c4)CC(=O)N5)c3)cc2C(F)(F)F)CC1.Cl.Cl` [DDR1-in-1], the potency estimated from few doses in assay [2] (setting [36]) is 363 nM; in [3] (setting [36]) it was 958 nM; in assay [4] (setting [36]), 858 nM.
In the case of `CC(C)c1[nH]nc2c1N=C(c1ccccc1Cl)c1cc([N+](=O)[O-])ccc1N2` [RO0274710-000], the potency estimated from few doses in [1] (CATDS: 0.40583373860109201) was 864 nM; in assay [5], 1640 nM; in assay [6] (CATDS: 0.31885839544215799) it was 1370 nM.
In the case of `O=C1NC(=O)C(N2CCc3ccccc32)=C1c1cccc(Cl)c1` [SB-408010], the potency estimated from few doses in [7] is 1900 nM; in [8], 1580 nM.
`O=c1c(Oc2ccc(F)cc2F)cc2cnc(NC3CCOCC3)nc2n1CCCO` [RO4442245-000]: the potency estimated from few doses in [2] (setting [36]) is 1080 nM; in assay [9] (setting [36]), 42.5 nM; in assay [10] (setting [36]), 13.4 nM; in [3] (setting [36]), 0.149 nM; in assay [11] (setting [36]), 54.7 nM; in [12] (setting [36]), 15.9 nM. Besides, the potency estimated from few doses in assay [13] (setting [36]) is 611 nM.
For the molecule `Fc1cccc(COc2ccc(Nc3ncnc4sc(-c5ccc[nH]5)cc34)cc2Cl)c1` [GW707818B], the potency estimated from few doses in [14] is 1030 nM.
`Cn1cc(C2=C(c3cn(C)c4ncccc34)C(=O)NC2=O)c2ccccc21` [RO0271528-000]: the potency estimated from few doses was 1330 nM in [1] (CATDS: 0.169109962216623); 1150 nM in [15]; 1280 nM in [16]; 2170 nM in assay [17]; 1260 nM in [18]; 1230 nM in [6] (CATDS: 0.17608898897019801).
In the case of `O=C(Nc1ccccc1)Nc1cccc(Oc2ccc3nccn3n2)c1` [TPKI-39], the figures for the potency estimated from few doses in assay [19] and in assay [20] were 732 nM and 853 nM, respectively.
Consider `CS(=O)(=O)N1CCC(n2c(=O)c(Oc3ccc(F)cc3F)cc3cnc(NC4CCOCC4)nc32)CC1` [RO5045977-000], for which the potency estimated from few doses in [2] (compound concentrations: 100 nM and 1000 nM (sheet 'Samples'), CATDS: 6.1893327663863601E-2) was 1480 nM; in assay [9] (compound concentrations: 100 nM and 1000 nM (sheet 'Samples'), CATDS: 0.12322586321359499), 47.7 nM; in [10] (compound concentrations: 100 nM and 1000 nM (sheet 'Samples'), CATDS: 9.0776517139408097E-2), 131 nM; in assay [3] (compound concentrations: 100 nM and 1000 nM (sheet 'Samples'), CATDS: 0.53727809259194403) it was 1.11 nM; in assay [11] (compound concentrations: 100 nM and 1000 nM (sheet 'Samples'), CATDS: 8.8413103607242097E-2), 145 nM; in assay [12] (compound concentrations: 100 nM and 1000 nM (sheet 'Samples'), CATDS: 0.12213676583314199), 48.9 nM. The potency estimated from few doses in [4] (compound concentrations: 100 nM and 1000 nM (sheet 'Samples'), CATDS: 0.38284273517915801) is 2.09 nM; in assay [21], 247 nM; in assay [13] (compound concentrations: 100 nM and 1000 nM (sheet 'Samples'), CATDS: 0.11127151307282), 65.2 nM.
Consider `COC(=O)Nc1nc2ccc(Oc3ccc(NC(=O)Nc4cc(C(F)(F)F)ccc4F)cc3)cc2[nH]1.Cl` [GW654607A], for which the potency estimated from few doses in assay [2] (setting [36]) is 2140 nM; in [22], 640 nM.
Take `CCCN(CCS(C)(=O)=O)Cc1ccc(-c2ccc3ncnc(Nc4ccc(OCc5cccc(F)c5)c(Cl)c4)c3c2)o1.Cl` [GW621823A]: the potency estimated from few doses in [14] was 643 nM.
As for `Nc1ncc(-c2cccc(S(N)(=O)=O)c2)c2scc(-c3ccc(F)c(Cl)c3)c12` [GW856804X], the potency estimated from few doses in [23] is 306 nM; in assay [24], 758 nM; in assay [25] it was 1770 nM; in assay [26], 1210 nM; in assay [27], 1530 nM; in assay [28], 710 nM. Moreover, the potency estimated from few doses in [29] is 1000 nM; in assay [30], 1590 nM; in [31] it was 1510 nM; in [32], 475 nM; in [33], 196 nM; in assay [34] it was 518 nM. Moreover, the potency estimated from few doses in [35] was 961 nM.
